The panel holds about 83,000 compounds, 20% with a hit somewhere; the sample as a whole holds those more often.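 Values shown are percent growth following 48 h exposure of cells in 96-well plates to a single concentration of compound; below 10 was considered active.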 The source made the active and inactive calls.
Assays:
Assay in all cases: NCI-60 one-dose screen, 48 h (100 = growth as untreated, 0 = no growth, -100 = all killed)
Settings in all cases: 10 µM unless noted
[1] = tested on: SR leukemia
[2] = tested on: RPMI-8226 leukemia
[3] = tested on: OVCAR-8 ovarian
[4] = tested on: OVCAR-5 ovarian
[5] = tested on: OVCAR-4 ovarian
[6] = tested on: SK-OV-3 ovarian
[7] = tested on: IGROV1 ovarian
[8] = tested on: OVCAR-3 ovarian
[9] = tested on: HS 578T breast
[10] = tested on: NCI/ADR-RES ovarian
[11] = tested on: T-47D breast
[12] = tested on: BT-549 breast
[13] = tested on: MDA-MB-435 melanoma
[14] = tested on: SW-620 colon
[15] = tested on: MCF7 breast
[16] = tested on: HCT-116 colon
[17] = tested on: HCC-2998 colon
[18] = tested on: KM12 colon

Measured: growth

CN(C)Cc1ccc(O)c(C(=O)O)c1
inactive: [1] 97.8% | [2] 104% | [3] 108% | [4] 108% | [5] 118% | [6] 106% | [7] 95.6% | [8] 111% | [9] 109% | [10] 105% | [11] 109% | [12] 112% | [13] 107% | [14] 106% | [15] 107% | [16] 109% | [17] 109% | [18] 108%

COc1ccc(-c2nc3c(ncc4ccc(=O)[nH]c43)s2)cc1
inactive: [1] 45.5% | [2] 69.2% | [3] 83.9% | [4] 90% | [5] 98.8% | [6] 102% | [7] 67.5% | [8] 85.5% | [9] 88% | [10] 74.6% | [11] 78.7% | [12] 86.4% | [13] 80.6% | [14] 66.5% | [15] 62.5% | [16] 79.2% | [17] 91% | [18] 64.8%

CCOC(=O)c1csc(NC(=O)COc2ccc(/C=C3\Oc4ccccc4C3=O)cc2)n1
inactive: [1] 37.9% | [2] 79.5% | [3] 84.7% | [4] 92.1% | [5] 81.6% | [6] 138% | [8] 93.2% | [9] 91.1% | [10] 85.4% | [11] 97.5% | [12] 88.3% | [13] 58.6% | [14] 105% | [15] 69% | [16] 82.5% | [17] 106% | [18] 88.7%
active: [7] 6.55%

COc1cc(OC)c(/C=C/C(=O)c2c(OC)cccc2OC)c(OC)c1
inactive: [1] 23.3% | [2] 16.7% | [3] 24.2% | [5] 68.4% | [6] 21.7% | [9] 88.7% | [11] 30.1% | [14] 17.7% | [15] 25.1%
active: [4] 4.82% | [7] -1.35% | [8] -42.2% | [10] -22.1% | [12] 7.43% | [13] -22% | [16] 9.06% | [17] 0.761% | [18] 8.59%

c1csc(-c2ccc(CNc3c4ccccc4nc4ccccc34)cc2)c1
active: [1] -43.7% | [2] -44.4% | [8] 9.5% | [13] -83.4% | [14] -72.2% | [15] -63% | [16] -82.6% | [17] -87.2%
inactive: [3] 55.6% | [4] 67.1% | [5] 15.3% | [6] 65% | [7] 10% | [9] 60.6% | [10] 11.2% | [11] 71.9% | [12] 33.7% | [18] 26.3%

CCN1C(=O)N(CC)C2C1NN=c1s/c(=C\c3ccccc3F)c(=O)n12 (configuration not stated)
inactive: [2] 21.4% | [4] 27.5% | [5] 41.4% | [6] 32.6% | [7] 15.2% | [9] 13.2% | [11] 55.2% | [14] 18.2% | [15] 15.2% | [17] 12.8%
active: [1] 8.64% | [3] -1.12% | [8] 0.255% | [10] 6.01% | [12] 7.28% | [13] -37.4% | [16] 7.85% | [18] 4.31%

CCCCC1=C(P(=O)(O)O)N[C@H](C(=O)O)CS1
inactive: [1] 96.4% | [2] 99.7% | [3] 95.5% | [4] 94.4% | [5] 91.3% | [6] 80.7% | [7] 94.3% | [8] 106% | [9] 109% | [10] 108% | [11] 96.7% | [12] 102% | [13] 101% | [14] 96.9% | [15] 89.3% | [16] 96.5% | [17] 89.2% | [18] 110%

O=C(Nc1ccc(Oc2cccc(F)c2)c(Cl)c1)c1cccnc1
active: [8] 6.97% | [13] 1.64%
inactive: [1] 23.8% | [2] 15.8% | [3] 34.6% | [4] 72.6% | [5] 46.2% | [6] 30% | [7] 41.8% | [9] 31.3% | [10] 13.9% | [11] 33.5% | [12] 48.6% | [14] 25.8% | [15] 19.6% | [16] 33.7% | [17] 57.7% | [18] 29.3%

CC1(C)CC(=O)C2=C(C1)N(c1ccc(OC(F)(F)F)cc1)C(N)=C(C#N)C2c1ccc(Br)cc1F (configuration not stated)
inactive: [1] 76% | [2] 100% | [3] 35.8% | [4] 87.2% | [5] 54.9% | [6] 61.2% | [7] 63.2% | [8] 58% | [9] 23.7% | [10] 35.3% | [11] 78.9% | [12] 69.1% | [13] 93.1% | [14] 69.9% | [15] 83.3% | [16] 46.7% | [17] 88.4% | [18] 89.5%

— PubChem BioAssay (NCI)
